# Assay results as given in PubChem BioAssay.
# Activity calls are given as the source filed them.
# How the values were obtained:
# Albumin (Bos taurus) = Albumin (Bos taurus) (UniProt P02769); assay: compounds binding labelled BSA control protein – biochemical, small-molecule microarray, Alexa647 label, 635/667 nm fluorescence, artefact control for SMM control protein annotation, profiling panel (AID 1118); conditions: BSA-A647 binding, fluorescence 635 nm, higher = more signal;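 further: score merges 667 nm emission intensity and signal-to-noise per printed compound spot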
# Sequence of Albumin (Bos taurus) (P02769 whole entry, looked up): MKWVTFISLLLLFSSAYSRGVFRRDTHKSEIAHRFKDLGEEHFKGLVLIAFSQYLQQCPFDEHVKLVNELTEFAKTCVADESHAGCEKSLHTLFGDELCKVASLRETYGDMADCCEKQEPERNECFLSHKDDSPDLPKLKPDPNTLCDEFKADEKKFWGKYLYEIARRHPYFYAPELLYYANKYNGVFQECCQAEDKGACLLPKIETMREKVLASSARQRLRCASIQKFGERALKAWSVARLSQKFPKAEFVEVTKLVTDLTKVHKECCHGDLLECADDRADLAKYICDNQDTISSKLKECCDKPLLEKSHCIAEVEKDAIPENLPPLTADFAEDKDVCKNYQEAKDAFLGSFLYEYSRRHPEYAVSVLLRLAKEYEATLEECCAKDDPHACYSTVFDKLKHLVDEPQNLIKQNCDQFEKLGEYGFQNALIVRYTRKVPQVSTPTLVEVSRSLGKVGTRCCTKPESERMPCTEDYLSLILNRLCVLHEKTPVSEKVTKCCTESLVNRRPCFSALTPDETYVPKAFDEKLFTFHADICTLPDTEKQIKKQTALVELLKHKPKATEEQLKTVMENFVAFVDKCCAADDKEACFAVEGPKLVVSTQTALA
# [1] = probe aXIP binding to arrayed compounds – biochemical, NeuroSMM set, 635/667 nm fluorescence, primary screen (AID 1119); conditions: small-molecule microarray, higher = more signal, called active from +8 up or from −8 down;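 further: probe is the protein aXip251-270 applied at 1 µg/mL to compound-printed slides; binding of probe to printed compounds measured as 667 nm fluorescence plus signal to noise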
# [2] = probe aNOTCH3 binding on compound microarray – biochemical, small-molecule microarray, 635/667 nm fluorescence, primary screen (AID 1120); conditions: higher = more signal;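 further: probe is a biotin-tagged antibody raised against NOTCH3 rather than NOTCH3 protein; score merges spot fluorescence near 667 nm with spot signal to noise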
# [3] = probe aNOTCH2 binding on compound microarray – biochemical, small-molecule microarray, 635/667 nm fluorescence, primary screen (AID 1121); conditions: higher = more signal;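 further: score merges feature fluorescence read at 667 nm with its signal to noise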
# [4] = target: Carbonic anhydrase 2 (Homo sapiens) (UniProt P00918); assay: compounds binding carbonic anhydrase 2 – biochemical, small-molecule microarray, Alexa647-labelled CAII, profiling panel (AID 1122); conditions: CAII-A647 binding fluorescence, higher = more signal
# [5] = COS7 lysate on small-molecule microarray, probe aHis, 635 nm (AID 1123); conditions: COS7 cell lysate, fluorescence, higher = more signal;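 further: z-score combines 667nm fluorescence intensity with signal-to-noise per printed compound spot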
# [6] = probe aLAP1 signal on lysate-treated microarray – cell lysate, small-molecule microarray, COS7 lysate, primary screen (AID 1124); conditions: probe aLAP1, fluorescence, higher = more signal;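 further: lysate comes from COS7 cells expressing LAP1 and is applied at 0.3 µg/mL; score merges spot fluorescence near 667 nm with signal-to-noise over triplicate slides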
# Sam68 (KHDRBS1) = assay: compounds binding KHDRBS1 protein – biochemical, small-molecule microarray, 635 nm fluorescence, primary screen (AID 1125); conditions: higher = more signal;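 further: score merges 667 nm channel intensity with signal to noise over triplicate slides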
# [7] = test system: Chordin-like protein 2 (CHRDL2); assay: compounds binding chordin-like 2 – biochemical, small-molecule microarray, 635 nm fluorescence, primary screen (AID 1126); conditions: fluorescence 635 nm, higher = more signal;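 further: printed compound slides probed with Chrdl2 protein at 4 µg/mL for 1 h at 4 C; score merges 667 nm emission intensity with signal to noise over three replicate slides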
# [8] = target: Concanavalin-A (Canavalia ensiformis) (UniProt P02866); assay: compounds binding concanavalin A lectin – biochemical, small-molecule microarray, Alexa647 label, 635 nm, artefact control for SMM control protein annotation, primary screen (AID 1127); conditions: ConA-A647 binding fluorescence, higher = more signal;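 further: z combines 667 nm emission intensity with signal-to-noise across three replicate slides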
# Sequence of Concanavalin-A (Canavalia ensiformis) (P02866 whole entry, looked up): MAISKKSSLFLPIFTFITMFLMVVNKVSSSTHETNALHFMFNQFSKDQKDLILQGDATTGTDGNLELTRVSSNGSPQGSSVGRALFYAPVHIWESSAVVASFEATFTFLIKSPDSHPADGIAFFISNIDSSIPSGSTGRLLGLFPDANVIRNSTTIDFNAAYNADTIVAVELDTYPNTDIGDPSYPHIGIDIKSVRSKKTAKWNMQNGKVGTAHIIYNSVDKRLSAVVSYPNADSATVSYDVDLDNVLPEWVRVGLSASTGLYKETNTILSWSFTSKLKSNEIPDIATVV
smiles,measurement,setting,value
COC(=O)C[C@H]1O[C@]2(C(=O)N(C)c3ccccc32)[C@@H](C)[C@@H]1[Si](C)(C)F,composite z-score,Albumin (Bos taurus),-0.255
same,composite Z-score,[1],0.448 (inactive)
same,composite z-score,[2],-0.0584
same,composite z-score,[3],-0.161
same,composite z-score,[4],0.224
same,composite z-score,[5],0.597
same,composite z-score,[6],-0.0413
same,composite z-score,Sam68 (KHDRBS1),1.09
same,composite z-score,[7],0.592
same,composite z-score,[8],0.596
O=C(N1CCCCC1)[C@]1(Cc2ccccc2)N=C(c2ccc(OCCCO)cc2)O[C@@H]1c1ccccc1,composite z-score,Albumin (Bos taurus),0.441
same,composite Z-score,[1],-0.425 (inactive)
same,composite z-score,[2],0.096
same,composite z-score,[3],-0.0561
same,composite z-score,[4],0.225
same,composite z-score,[5],1.24
same,composite z-score,[6],0.968
same,composite z-score,Sam68 (KHDRBS1),1.18
same,composite z-score,[7],-0.862
same,composite z-score,[8],1.06
CCCC#C[Si](O[C@H](CC)c1cn(Cc2cccc(Cl)c2)nn1)(C(C)C)C(C)C,composite z-score,Albumin (Bos taurus),0.697
same,composite Z-score,[1],-0.014 (inactive)
same,composite z-score,[2],0.0715
same,composite z-score,[3],-0.179
same,composite z-score,[4],0.182
same,composite z-score,[5],1.03
same,composite z-score,[6],0.249
same,composite z-score,Sam68 (KHDRBS1),1.18
same,composite z-score,[7],0.103
same,composite z-score,[8],0.7
CCCC[C@@H]1C[C@H]1[C@@H](NC(=O)c1ccccc1)c1ccc(C(=O)OC)cc1,composite z-score,Albumin (Bos taurus),-0.108
same,composite Z-score,[1],0.953 (inactive)
same,composite z-score,[2],-0.048
same,composite z-score,[3],0.0203
same,composite z-score,[4],0.287
same,composite z-score,[5],0.157
same,composite z-score,[6],-0.156
same,composite z-score,Sam68 (KHDRBS1),-0.316
same,composite z-score,[7],-1.26
same,composite z-score,[8],-0.364
COCC(=C=CC[C@@H](O)c1cccc(OCCO)c1)C[C@@H](O)c1ccccn1,composite z-score,Albumin (Bos taurus),0.254
same,composite Z-score,[1],0.745 (inactive)
same,composite z-score,[2],0.0979
same,composite z-score,[3],-0.14
same,composite z-score,[4],0.744
same,composite z-score,[5],0.486
same,composite z-score,[6],1.73
same,composite z-score,Sam68 (KHDRBS1),0.338
same,composite z-score,[7],0.188
same,composite z-score,[8],0.218
COCCOC(=O)N1C(=O)[C@@]2(c3ccccc31)[C@H](c1ccccc1OCCO)N1[C@H](c3ccccc3)[C@H](c3ccccc3)OC(=O)[C@H]1[C@@H]2C(=O)N1CCN(c2ncccn2)CC1,composite z-score,Albumin (Bos taurus),0.493
same,composite Z-score,[1],1.6 (inactive)
same,composite z-score,[2],-0.0345
same,composite z-score,[3],-0.0756
same,composite z-score,[4],0.521
same,composite z-score,[5],1.59
same,composite z-score,[6],0.218
same,composite z-score,Sam68 (KHDRBS1),1.29
same,composite z-score,[7],0.0792
same,composite z-score,[8],1.11
C[C@@]1([C@@H](NC(=O)c2ccc(-c3ccccc3)cc2)c2ccc(Cl)cc2)C[C@H]1C1CCCCC1,composite z-score,Albumin (Bos taurus),0.688
same,composite Z-score,[1],-0.286 (inactive)
same,composite z-score,[2],0.305
same,composite z-score,[3],-0.0527
same,composite z-score,[4],0.302
same,composite z-score,[5],2.21
same,composite z-score,[6],0.0789
same,composite z-score,Sam68 (KHDRBS1),1.29
same,composite z-score,[7],-0.564
same,composite z-score,[8],1.01
O=C(CS)NCCCCCCNC(=O)[C@@H]1C[C@@H]2C(=O)NCC(=O)N2[C@@H]1c1cccc(OCCO)c1,composite z-score,Albumin (Bos taurus),-0.607
same,composite Z-score,[1],0.359 (inactive)
same,composite z-score,[2],-0.446
same,composite z-score,[3],-0.398
same,composite z-score,[4],0.679
same,composite z-score,[5],2.91
same,composite z-score,[6],0.71
same,composite z-score,Sam68 (KHDRBS1),0.318
same,composite z-score,[7],0.26
same,composite z-score,[8],0.625
COC(=O)[C@@]1(Cc2ccc(OC)cc2)[C@H]2c3cc(C(=O)N(C)C)n(CCc4ccccn4)c3C[C@H]2CN1C(=O)c1ccccc1,composite z-score,Albumin (Bos taurus),0.928
same,composite Z-score,[1],-0.0712 (inactive)
same,composite z-score,[2],1.28
same,composite z-score,[3],0.689
same,composite z-score,[4],0.461
same,composite z-score,[5],1.06
same,composite z-score,[6],0.272
same,composite z-score,Sam68 (KHDRBS1),0.221
same,composite z-score,[7],-0.764
same,composite z-score,[8],-0.138
Oc1ccc2cc[n+](Cc3sc4ccccc4c3Cl)cc2c1,composite z-score,Albumin (Bos taurus),-0.49
same,composite Z-score,[1],0.598 (inactive)
same,composite z-score,[2],0.0854
same,composite z-score,[3],-0.0694
same,composite z-score,[4],0.888
same,composite z-score,[5],2.88
same,composite z-score,[6],1.07
same,composite z-score,Sam68 (KHDRBS1),-0.702
same,composite z-score,[7],0.617
same,composite z-score,[8],0.376
COC(=O)[C@@]1(Cc2ccc(OC)cc2)[C@H]2c3cc(C(=O)N4CCCC4)n(Cc4ccc(O)c(OC)c4)c3C[C@H]2CN1C(=O)c1ccccc1,composite z-score,Albumin (Bos taurus),1.06
same,composite Z-score,[1],1.64 (inactive)
same,composite z-score,[2],1.18
same,composite z-score,[3],0.437
same,composite z-score,[4],0.845
same,composite z-score,[5],3.32
same,composite z-score,[6],1.09
same,composite z-score,Sam68 (KHDRBS1),0.535
same,composite z-score,[7],0.114
same,composite z-score,[8],0.988
